High-throughput results (PubChem BioAssay)
An excerpt weighted towards active compounds, which were near 6.2% of everything screened.
HCMV inh: qHTS Assay for inhibitors of the human cytomegalovirus (HCMV); activity change, negative = inhibition, % at 57.5 µM; hit rate 4.5% among 410,000; HFF cells, HCMV-luciferase reporter, 72 h; stronger effect = lower value; AID 1259415, 2018; in the data active means activity change below about -60%; inconclusive means no clear call, values can overlap the other calls; inactive means above about -39%
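Compounds were evaluated in HFFs infected with an HCMV luciferase reporter virus (MOI 1 PFU/cell). Luciferase in lysates collected 72 h post infection served as the replication measure.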
LASV entry inh: qHTS for Inhibitors of binding or entry into cells for Lassa Virus; Lassa virus pseudotype entry inhibition, cell reporter; hit rate 1.2% among 300,000; Potency, µM (top dose mostly 37.9 µM), actives largely listed as inhibitors; calls by dose curve; tested in HEK293 cells; further: nearly all actives have a fitted effect of over 50% in size
FMDV antiviral: High Throughput Screening for Foot and Mouth Disease Virus Antivirals; FMDV antiviral cell-based qHTS; Potency, µM (highest dose often 57.9 µM), most hits filed as inhibitors; hit rate 1.2% among 410,000; AID 1159524, 2015; calls by dose curve; tested in HEK293T cells; further: read-out not given here; nearly all actives have a fitted effect of over 45% in size
MARV entry inh: qHTS for inhibitors of binding or entry into cells for Marburg Virus; Marburg virus pseudotyped entry inhibition, cell reporter; Potency, µM (top dose mostly 37.8 µM), usual class: inhibitors; hit rate 1.8% among 300,000; calls by dose curve; tested in HEK293 cells
Large screens that a line does not name were inactive.

COc1cc2c(c(OC)c1OC)-c1ccc(NC(=O)c3ccccc3)c(=O)cc1[C@@H](NC(C)=O)CC2	HCMV inh -88.5
NS(=O)(=O)c1ccc(-c2ccc(/C=C3\C(=O)Nc4cc(Cl)ccc43)o2)cc1	none (no result: LASV entry inh, MARV entry inh)
CC1CN(C(=O)COC(=O)c2cc3ccccc3cc2O)CC(C)O1 (configuration not stated)	none
CCOc1ccc(NC(=O)N2CCC(CN3CCc4ccccc4C3)CC2)cc1	HCMV inh inconclusive (no result: MARV entry inh)
CCCNC(=O)c1ccc2c(c1)N=C(CCC)c1ccccc1S2	HCMV inh -86.1, MARV entry inh inconclusive
O=C(O)c1cnn2c(C(F)(F)F)cc(-c3ccco3)nc12	MARV entry inh inconclusive
Cc1ccc(CNCC(O)(c2ccccc2)c2ccc(Cl)cc2)cc1 (configuration not stated)	MARV entry inh 10µM
CCCCCCCCCc1ccc(O)cc1	none (no result: HCMV inh, LASV entry inh, MARV entry inh)
CCCN(CCC)CCNC(=O)c1cn(C)c(=O)c2c1c1ccccc1n2C	FMDV antiviral inconclusive, MARV entry inh inconclusive
c1ccc2c(-c3ccc4nncn4c3)cncc2c1	HCMV inh -70.3 (no result: LASV entry inh, MARV entry inh)
Cc1ccccc1NC(=O)OCc1cccnc1Sc1ccc(Cl)cc1	LASV entry inh inconclusive, FMDV antiviral inconclusive
OCC1(CCCc2ccccc2)CCN(Cc2ccc(F)cc2)CC1	MARV entry inh inconclusive
Cc1ccc(CSc2nnc(SCC(=O)N/N=C/c3c(C)nn(-c4ccccc4)c3C)s2)cc1	LASV entry inh 8.2µM, MARV entry inh inconclusive
Cc1ccc(-n2nnnc2-c2cnn(-c3cccc(F)c3)c2C(F)(F)F)cc1	HCMV inh -75.3, LASV entry inh inconclusive, FMDV antiviral inconclusive, MARV entry inh inconclusive
Cc1cccc(N2CCN(C(=O)CC(NC(=O)c3ccccc3)c3ccccc3)CC2C)c1 (configuration not stated)	HCMV inh -66.3, LASV entry inh inconclusive, FMDV antiviral inconclusive, MARV entry inh inconclusive
C=CCn1c(CCC(O)COCCCCC)n[nH]c1=S (configuration not stated)	HCMV inh -97
Cc1cc2c(C(C)C)c(O)c(O)c(C=O)c2c(O)c1-c1c(C)cc2c(C(C)C)c(O)c(O)c(C=O)c2c1O	LASV entry inh 7.05µM, FMDV antiviral inconclusive, MARV entry inh 9.96µM (no result: HCMV inh)
COc1ccccc1CN(Cc1cc2cc(C)cc(C)c2[nH]c1=O)Cc1nnnn1CC1CCCO1 (configuration not stated)	LASV entry inh inconclusive, MARV entry inh 10.3µM (no result: FMDV antiviral)
COc1ccc(Br)cc1C(=O)Nc1ccccc1N1CCCC1	HCMV inh inconclusive (no result: LASV entry inh, MARV entry inh)
O=[N+]([O-])c1ccc(Sc2nnnn2-c2ccccc2)nc1	HCMV inh -88.1, LASV entry inh inconclusive, FMDV antiviral 22.4µM, MARV entry inh 12.6µM
O=C(Nc1cccc2ncccc12)c1ccc(Br)c([N+](=O)[O-])c1	HCMV inh -63, LASV entry inh inconclusive, MARV entry inh inconclusive
Clc1ccc(Cc2noc(-c3cccs3)n2)cc1	MARV entry inh inconclusive
[2H]c1c([2H])c([2H])c(C(=O)c2sc(N3CCCCCC3)nc2-c2ccccc2)c([2H])c1[2H]	FMDV antiviral inconclusive, MARV entry inh inconclusive
CCN1CCN(CC(=O)N2N=C(c3cccs3)CC2c2ccc(OC)c(OC)c2)C(=O)C1=O (configuration not stated)	none
CCN1CCN(Cc2ccc(NC(=O)c3cc(NC(=O)c4cncc(-c5cccs5)c4)cc(OC)c3)cc2C(F)(F)F)CC1	HCMV inh -101.7 (no result: LASV entry inh, MARV entry inh)
COC(=O)C1=NNC(C(=O)c2ccco2)C1c1ccc(OC)cc1 (configuration not stated)	HCMV inh -63.7 (no result: LASV entry inh, MARV entry inh)
Cc1cc(C)c2cc(CN(Cc3ccco3)C(=O)NCc3ccccc3)c(=O)[nH]c2c1	LASV entry inh inconclusive, MARV entry inh 2.8µM
Cc1cccc(NC(=O)CSc2nc3sc(C)cc3c(=O)n2C)c1	MARV entry inh inconclusive
O=S(=O)(c1ccc(OCC(O)CN2CCN(c3ccc(F)cc3)CC2)cc1)N1CCOCC1 (configuration not stated)	none (no result: FMDV antiviral)
CCc1ccc(NC(=O)CSc2nccn2-c2ccc(F)cc2)cc1	HCMV inh -66 (no result: MARV entry inh)
Clc1ccc(Sc2cc(N3CCOCC3)nc(-c3ccccc3)n2)cc1	none
Cc1onc(-c2ccccc2Cl)c1C(=O)NC(=S)NCc1cccnc1	none
O[C@H]1CN(CC2CCCCC2)[C@@H](c2ccc(Cl)cc2)C[C@H]1n1cc(C2CC2)nn1	LASV entry inh 9.95µM (no result: HCMV inh, FMDV antiviral, MARV entry inh)
O=c1ccn([C@@H]2O[C@H](COP(=O)(O)O)[C@@H](O)[C@H]2O)c(=O)[nH]1	none (no result: HCMV inh, LASV entry inh, MARV entry inh)
CC1(Oc2ccc(CC#N)cc2)CCN(Cc2ccccc2OC(F)F)C1 (configuration not stated)	none (no result: LASV entry inh, MARV entry inh)
Cc1ccccc1C(=O)c1c[nH]c(C(=O)NCCCn2ccnc2)c1	none
CC(=O)NC(c1cc(Cl)c2ccccc2c1O)C(C)C (configuration not stated)	none (no result: LASV entry inh, MARV entry inh)
COc1ccc(Cn2ccnc2SCC(=O)Nc2cccc(NC(C)=O)c2)cc1	FMDV antiviral inconclusive, MARV entry inh inconclusive
Nc1cc(=O)[nH]c(SCc2ccc(Cl)cc2Cl)n1	HCMV inh -60, FMDV antiviral inconclusive (no result: LASV entry inh, MARV entry inh)
COC(=O)c1ccc(CN2CCN(Cc3ccc(C(=O)OC)o3)CC2)o1	none
CCn1c2ccccc2c2cc(C3C(C#N)=C(N)Oc4n[nH]c(COC)c43)ccc21 (configuration not stated)	LASV entry inh inconclusive, FMDV antiviral inconclusive, MARV entry inh 5.2µM
CCCN1C/C(=C/c2cccc([N+](=O)[O-])c2)C(=O)/C(=C/c2cccc([N+](=O)[O-])c2)C1	HCMV inh -105, LASV entry inh 2µM, FMDV antiviral 2.5µM, MARV entry inh inconclusive
Cc1[nH]nc(C(F)(F)F)c1N=NN1CCOCC1	LASV entry inh inconclusive, FMDV antiviral 20µM, MARV entry inh inconclusive
COc1ccc(C(=O)Nc2ccc(S(=O)(=O)N3CCCCC3)cc2)cc1	HCMV inh inconclusive
Cc1ccc(C2C(C#N)=C(N)Oc3cc(N)ccc32)cc1 (configuration not stated)	none (no result: LASV entry inh, MARV entry inh)
Cc1cc2c(cc1C)NC(c1nc3ccccc3[nH]1)C1=C(CC(C)(C)CC1=O)N2 (configuration not stated)	HCMV inh -105
Cn1cccc1-c1cc(C(=O)N/N=C/c2cc(Br)ccc2O)[nH]n1	HCMV inh -95, LASV entry inh inconclusive, MARV entry inh inconclusive
COc1ccc(-c2csc(=Nc3ccccc3)n2CCO)cc1	HCMV inh -62, FMDV antiviral 25µM, MARV entry inh inconclusive
COc1ccccc1-c1nnc2n1N=C(C(C)(C)C)CS2	none
CCOC(=O)c1c(NC(=O)/C=C/c2ccc(OCC)cc2)sc(C)c1C	none
CCN(CC)c1nc(C)nc2c1cnn2CCc1ccccc1	none
COc1ccc(C2=Nn3c(nnc3-c3ccc(OC)cc3)SC2)cc1	HCMV inh -101, LASV entry inh 1.3µM, FMDV antiviral inconclusive, MARV entry inh inconclusive
O=C(O)C(Cc1ccccc1)N1CCS(=O)(=O)CC1 (configuration not stated)	HCMV inh inconclusive
COc1ccccc1-c1nn2c(=O)cc(CN3CCN(C(=O)COc4ccccc4Cl)CC3)nc2s1	none (no result: MARV entry inh)
